Test results reported in PubChem BioAssay (NCI).
The panel holds about 83,000 compounds, 20% with a hit somewhere; the sample as a whole holds those more often.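 96-well plates, one dose, 48 hours. Percent growth reported; active if below 10.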 A number with no mark means an inactive call. The source made the active and inactive calls.

Experiments:
Experiment in all cases: NCI-60 one-dose screen, 48 h (100 = growth as untreated, 0 = no growth, -100 = all killed)
Conditions in all cases: 10 µM unless noted
DU-145 prostate = test system: DU-145 prostate
K-562 leukemia = test system: K-562 leukemia
MALME-3M melanoma = test system: MALME-3M melanoma
MDA-MB-231 breast = test system: MDA-MB-231 breast
RXF 393 renal = test system: RXF 393 renal
SF-268 CNS = test system: SF-268 CNS
SF-295 CNS = test system: SF-295 CNS
SF-539 CNS = test system: SF-539 CNS
UACC-257 melanoma = test system: UACC-257 melanoma
M14 melanoma = test system: M14 melanoma
HCT-15 colon = test system: HCT-15 colon
HT29 colon = test system: HT29 colon
SNB-75 CNS = test system: SNB-75 CNS
SNB-19 CNS = test system: SNB-19 CNS
U251 CNS = test system: U251 CNS
PC-3 prostate = test system: PC-3 prostate
SK-MEL-5 melanoma = test system: SK-MEL-5 melanoma
UACC-62 melanoma = test system: UACC-62 melanoma
LOX IMVI melanoma = test system: LOX IMVI melanoma
SK-MEL-28 melanoma = test system: SK-MEL-28 melanoma

Structure (SMILES)	growth (DU-145 prostate)	growth (K-562 leukemia)	growth (MALME-3M melanoma)	growth (MDA-MB-231 breast)	growth (RXF 393 renal)	growth (SF-268 CNS)	growth (SF-295 CNS)	growth (SF-539 CNS)	growth (UACC-257 melanoma)	growth (M14 melanoma)	growth (HCT-15 colon)	growth (HT29 colon)	growth (SNB-75 CNS)	growth (SNB-19 CNS)	growth (U251 CNS)	growth (PC-3 prostate)	growth (SK-MEL-5 melanoma)	growth (UACC-62 melanoma)	growth (LOX IMVI melanoma)	growth (SK-MEL-28 melanoma)
Brc1ccc2c(c1)CN(C1CCCCC1)CO2	111%	89.7%	115%	102%	107%	96.4%	104%	98.2%	120%	105%	104%	103%	82.2%	103%	108%	91.6%	104%	105%	95.1%	118%
COc1cc2c(c(OC)c1OC)-c1ccc(NNC(N)=S)c(=O)cc1[C@@H](NC(C)=O)CC2	-14.5% (active)	10.1%	88.4%	20%	-8.91% (active)	21.3%	10.6%	-18.4% (active)	57.2%	-2.7% (active)	38.8%	-17.8% (active)	59.5%	42.3%	13.6%	13.8%	-41.2% (active)	32.2%	26.2%	62.8%
O=C(O)c1cc([N+](=O)[O-])ccc1Br	106%	100%	102%	101%	110%	102%	97.2%	94.8%	102%	98.3%	98.4%	103%	89.5%	99.1%	96.3%	100%	98.9%	91.9%	94.7%	97.8%
COc1cc2c(=O)[nH]c3cc([N+](=O)[O-])ccc3c2cc1[N+](=O)[O-]	73.4%	49.2%	50.3%	56%	72.2%	63.7%	47.9%	45%	41.7%	76.4%	46%	30.6%	36.5%	58.3%	37.8%	55.2%	41.3%	41.4%	36.7%	78.5%
C[C@]12CCc3nc(Nc4ccccc4)sc3C1=CC[C@@H]1[C@@H]2CC[C@]2(C)/C(=N/NC(N)=S)CC[C@@H]12	36.3%	9.46% (active)	69.5%	56.3%	-8.56% (active)	49.3%	21.2%	37.3%	67.9%	73.1%	-11.6% (active)	5.72% (active)	35.3%	62.1%	37.3%	26.6%	38.1%	42.6%	69.6%	63.6%
O=C(Nc1ccc(C(=O)/C=C/c2ccc(N3CCOCC3)cc2)cc1)Nc1ccc([N+](=O)[O-])cc1	98%	68.6%	108%	94.8%	119%	97.1%	103%	109%	99%	110%	92.9%	88.6%	94.7%	98.4%	85.7%	85.5%	95.1%	79.6%	107%	109%
COc1ccc(/C=C/C=C\C(=O)c2ccc(-n3ccnc3)cc2)cc1	98%	66.2%	92.8%	94%	92.7%	96.2%	99.7%	97.9%	93.1%	21.3%	91.3%	93.4%	90.8%	87.6%	83.3%	88.8%	88.6%	79.1%	93.5%	104%
